Reference: PubChem BioAssay (EPA / NIEHS)
Values joined by “and” are separate entries in the source; they are usually repeats but may differ in a detail not shown here. Equal values may be shown once. Results filed as inconclusive are left out. Active and inactive are the calls of the source. The calls were made as follows: active = hit-call score of the fitted dose curve at least 0.9, where 1 is the maximum; inconclusive = response in the unintended direction; inactive = score below 0.9.

Tests used:
[1] = target: human Adenosine A2a Receptor (AdoRA2a), ADORA2A (gene 135) (UniProt P29274); experiment: NVS_GPCR_hAdoRA2a: NovaScreen (NVS) G Protein-Coupled Receptor Assay for human Adenosine A2a Receptor (AdoRA2a) (AID 2283256)
Sequence of human Adenosine A2a Receptor (AdoRA2a), ADORA2A (gene 135) (P29274 whole entry, looked up): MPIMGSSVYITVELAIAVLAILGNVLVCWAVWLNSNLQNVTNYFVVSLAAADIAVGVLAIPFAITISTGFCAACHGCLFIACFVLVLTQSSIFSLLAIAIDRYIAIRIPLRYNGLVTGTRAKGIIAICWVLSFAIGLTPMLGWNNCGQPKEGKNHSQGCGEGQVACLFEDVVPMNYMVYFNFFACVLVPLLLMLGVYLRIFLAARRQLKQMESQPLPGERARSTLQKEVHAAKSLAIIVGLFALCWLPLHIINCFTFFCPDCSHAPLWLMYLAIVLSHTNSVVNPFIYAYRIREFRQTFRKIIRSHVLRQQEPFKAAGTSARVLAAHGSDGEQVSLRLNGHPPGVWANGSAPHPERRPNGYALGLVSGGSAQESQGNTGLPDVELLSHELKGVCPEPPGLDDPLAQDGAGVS
Summary of the method: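 HEK293-derived receptor preparation, radioligand displacement, 1.5 h, filtration + scintillation read. Loss of bound signal scored vs DMSO. Single-point 25 uM in duplicate first, then concentration-response for actives.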

[2] = target: human Serotonin, 5-Hydroxytryptamine Receptor 5A (5HT5A), HTR5A (gene 3361) (UniProt P47898); experiment: NVS_GPCR_h5HT5A: NovaScreen (NVS) G Protein-Coupled Receptor Assay for human Serotonin, 5-Hydroxytryptamine Receptor 5A (5HT5A) (AID 2283251)
Sequence of human Serotonin, 5-Hydroxytryptamine Receptor 5A (5HT5A), HTR5A (gene 3361) (P47898 whole entry, looked up): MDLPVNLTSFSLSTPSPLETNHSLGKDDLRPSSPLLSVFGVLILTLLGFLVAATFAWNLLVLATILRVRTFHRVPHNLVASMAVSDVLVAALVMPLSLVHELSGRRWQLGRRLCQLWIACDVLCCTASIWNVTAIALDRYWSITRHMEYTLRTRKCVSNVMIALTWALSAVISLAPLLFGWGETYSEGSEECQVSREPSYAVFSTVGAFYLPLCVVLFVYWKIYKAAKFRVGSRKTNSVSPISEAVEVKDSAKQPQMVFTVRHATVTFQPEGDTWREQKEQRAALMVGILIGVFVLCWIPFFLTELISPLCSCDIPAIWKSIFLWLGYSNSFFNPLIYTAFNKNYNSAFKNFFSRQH
Summary of the method: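 Membranes from HEK293 cells, radioligand binding read by filtration and scintillation after 1 h. Single-concentration duplicate testing at 25 uM, then concentration-response for actives; positive-direction fitting relative to DMSO.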

[3] = target: human Serotonin, 5-Hydroxytryptamine Receptor 7 (5HT7), HTR7 (gene 3363) (UniProt P34969); experiment: NVS_GPCR_h5HT7: NovaScreen (NVS) G Protein-Coupled Receptor Assay for human Serotonin, 5-Hydroxytryptamine Receptor 7 (5HT7) (AID 2283255);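 also: hits reduce specific radioligand binding relative to DMSO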
Sequence of human Serotonin, 5-Hydroxytryptamine Receptor 7 (5HT7), HTR7 (gene 3363) (P34969 whole entry, looked up): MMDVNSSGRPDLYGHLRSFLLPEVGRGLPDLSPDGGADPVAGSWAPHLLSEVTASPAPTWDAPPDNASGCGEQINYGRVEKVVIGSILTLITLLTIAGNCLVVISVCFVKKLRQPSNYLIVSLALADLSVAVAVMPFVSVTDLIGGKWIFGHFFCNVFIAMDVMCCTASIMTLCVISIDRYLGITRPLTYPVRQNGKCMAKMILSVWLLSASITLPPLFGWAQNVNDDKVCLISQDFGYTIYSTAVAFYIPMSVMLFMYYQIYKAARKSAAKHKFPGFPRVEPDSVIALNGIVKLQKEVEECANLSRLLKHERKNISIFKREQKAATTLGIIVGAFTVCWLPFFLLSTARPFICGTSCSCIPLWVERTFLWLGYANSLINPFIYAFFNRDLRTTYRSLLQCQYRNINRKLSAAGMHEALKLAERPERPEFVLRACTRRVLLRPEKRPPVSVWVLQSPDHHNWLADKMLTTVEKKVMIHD
Summary of the method: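 Filter-bound radioactivity counted after 1 h, with loss of specific radioligand binding fitted against DMSO. Membrane protein came from CHO cells expressing human 5HT7. Chemicals were tested first at 25 uM in duplicate, then in concentration series if active.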

[4] = target: human Adrenergic, Beta 1 Receptor (Adrb1), ADRB1 (gene 153) (UniProt P08588); experiment: NVS_GPCR_hAdrb1: NovaScreen (NVS) G Protein-Coupled Receptor Assay for human Adrenergic, Beta 1 Receptor (Adrb1) (AID 2283258)
Summary of the method: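 Membranes/protein extracted from human neuroepithelioma cells, radioligand competition binding read by filtration and scintillation 2 h post-dose. Single 25 uM duplicate screen, then concentration-response follow-up; DMSO as negative control.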

[5] = target: human Dopamine Receptor D4.4 (DRD4.4), DRD4 (gene 1815) (UniProt P21917); experiment: NVS_GPCR_hDRD4.4: NovaScreen (NVS) G Protein-Coupled Receptor Assay for human Dopamine Receptor D4.4 (DRD4.4) (AID 2283264)
Sequence of human Dopamine Receptor D4.4 (DRD4.4), DRD4 (gene 1815) (P21917 whole entry, looked up): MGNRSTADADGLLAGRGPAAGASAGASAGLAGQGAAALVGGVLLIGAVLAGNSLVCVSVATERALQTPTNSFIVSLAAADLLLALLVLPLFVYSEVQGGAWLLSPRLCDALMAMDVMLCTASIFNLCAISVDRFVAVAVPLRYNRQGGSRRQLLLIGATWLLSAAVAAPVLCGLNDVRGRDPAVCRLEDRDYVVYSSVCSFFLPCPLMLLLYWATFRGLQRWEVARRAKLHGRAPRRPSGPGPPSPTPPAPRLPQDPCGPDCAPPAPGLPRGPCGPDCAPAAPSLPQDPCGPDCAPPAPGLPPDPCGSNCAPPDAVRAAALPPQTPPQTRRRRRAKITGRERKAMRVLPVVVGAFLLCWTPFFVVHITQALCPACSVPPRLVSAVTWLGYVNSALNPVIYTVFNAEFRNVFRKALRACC
Summary of the method: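 Filter-binding assay with a tritiated or iodinated ligand, cell-free receptor prepared from CHO, 1 hour. Loss of bound radioactivity versus DMSO; single 25 uM duplicate screen, then concentration-response for actives.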

[6] = target: human Dopamine Receptor D2 (DRD2), DRD2 (gene 1813) (UniProt P14416); experiment: NVS_GPCR_hDRD2s: NovaScreen (NVS) G Protein-Coupled Receptor Assay for human Dopamine Receptor D2 (DRD2) (AID 2283266)
Sequence of human Dopamine Receptor D2 (DRD2), DRD2 (gene 1813) (P14416 whole entry, looked up): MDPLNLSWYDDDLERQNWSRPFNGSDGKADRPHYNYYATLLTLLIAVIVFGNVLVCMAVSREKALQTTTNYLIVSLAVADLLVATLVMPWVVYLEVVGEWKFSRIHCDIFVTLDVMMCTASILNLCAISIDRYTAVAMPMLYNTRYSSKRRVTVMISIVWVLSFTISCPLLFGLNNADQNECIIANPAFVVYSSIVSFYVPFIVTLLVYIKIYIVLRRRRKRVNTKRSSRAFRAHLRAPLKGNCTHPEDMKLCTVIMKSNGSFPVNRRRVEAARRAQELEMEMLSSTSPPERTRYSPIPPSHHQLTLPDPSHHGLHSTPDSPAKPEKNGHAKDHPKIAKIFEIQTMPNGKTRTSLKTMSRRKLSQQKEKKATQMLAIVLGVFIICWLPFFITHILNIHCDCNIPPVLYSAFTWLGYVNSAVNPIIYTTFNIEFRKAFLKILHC
Summary of the method: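 Test compound (25 uM, duplicate in the primary screen; concentration series at follow-up) competed with radioligand for human DRD2 in CHO-derived membrane protein. Filter-based scintillation counting was done 1.5 hours after dosing, with loss of signal analysed against DMSO.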

[7] = target: guinea pig Opioid, Kappa 1 Receptor (OpiateK), OPRK1 (gene 100135587) (UniProt P41144); experiment: NVS_GPCR_gOpiateK: NovaScreen (NVS) G Protein-Coupled Receptor Assay for guinea pig Opioid, Kappa 1 Receptor (OpiateK) (AID 2283252);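 also: active means reduced radioligand binding relative to DMSO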
Sequence of guinea pig Opioid, Kappa 1 Receptor (OpiateK), OPRK1 (gene 100135587) (P41144 whole entry, looked up): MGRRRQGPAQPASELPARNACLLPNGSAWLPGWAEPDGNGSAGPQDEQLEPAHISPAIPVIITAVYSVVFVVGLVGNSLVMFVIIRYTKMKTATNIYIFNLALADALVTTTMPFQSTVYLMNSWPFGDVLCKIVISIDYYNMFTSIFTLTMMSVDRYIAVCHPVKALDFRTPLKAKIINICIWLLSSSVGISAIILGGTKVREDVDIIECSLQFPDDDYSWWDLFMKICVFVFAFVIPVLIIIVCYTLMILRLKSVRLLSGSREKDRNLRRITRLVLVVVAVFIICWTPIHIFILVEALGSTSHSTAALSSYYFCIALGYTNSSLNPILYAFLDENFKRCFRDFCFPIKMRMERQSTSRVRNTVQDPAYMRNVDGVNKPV
Summary of the method: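 Radioligand binding to kappa opioid receptor in guinea pig cerebellar membranes, read by filtration and scintillation at 2 h. Compounds first tested in duplicate at 25 uM, then actives in concentration series; signal loss fitted against DMSO.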

[8] = target: human Adrenergic, Beta 3 Receptor (Adrb3), ADRB3 (gene 155) (UniProt P13945); experiment: NVS_GPCR_hAdrb3: NovaScreen (NVS) G Protein-Coupled Receptor Assay for human Adrenergic, Beta 3 Receptor (Adrb3) (AID 2283262)
Summary of the method: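 A cell-free filter binding assay read by scintillation counting, with displacement of a specific radioligand measured after 1 hour. The receptor source was SK-N-MC extracts (cells pretreated with isoproterenol and 8-bromo-cAMP). Compounds were first tested at 25 uM in duplicate and then in concentration series.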

[9] = target: human Serotonin, 5-Hydroxytryptamine Receptor 6 (5HT6), HTR6 (gene 3362) (UniProt P50406); experiment: NVS_GPCR_h5HT6: NovaScreen (NVS) G Protein-Coupled Receptor Assay for human Serotonin, 5-Hydroxytryptamine Receptor 6 (5HT6) (AID 2283253)
Sequence of human Serotonin, 5-Hydroxytryptamine Receptor 6 (5HT6), HTR6 (gene 3362) (P50406 whole entry, looked up): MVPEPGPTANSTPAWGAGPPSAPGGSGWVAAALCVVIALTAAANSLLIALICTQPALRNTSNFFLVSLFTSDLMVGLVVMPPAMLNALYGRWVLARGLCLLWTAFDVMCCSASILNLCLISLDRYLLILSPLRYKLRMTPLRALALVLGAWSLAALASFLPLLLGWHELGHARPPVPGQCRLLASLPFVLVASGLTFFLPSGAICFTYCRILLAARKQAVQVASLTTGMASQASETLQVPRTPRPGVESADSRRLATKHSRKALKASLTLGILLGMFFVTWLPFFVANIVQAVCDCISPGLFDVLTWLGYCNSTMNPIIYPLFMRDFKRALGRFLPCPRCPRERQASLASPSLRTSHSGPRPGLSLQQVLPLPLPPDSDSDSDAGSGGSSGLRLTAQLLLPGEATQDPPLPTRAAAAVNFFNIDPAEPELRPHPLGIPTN
Summary of the method: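 Filter scintillation counting of radioligand displacement from HEK293-expressed 5HT6, 1 hour post-dose, with loss of signal relative to DMSO. Single 25 uM duplicates first, with concentration series for confirmation.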

[10] = target: human Serotonin, 5-Hydroxytryptamine Receptor 2A (5HT2A), HTR2A (gene 3356) (UniProt P28223); experiment: NVS_GPCR_h5HT2A: NovaScreen (NVS) G Protein-Coupled Receptor Assay for human Serotonin, 5-Hydroxytryptamine Receptor 2A (5HT2A) (AID 2283249)
Sequence of human Serotonin, 5-Hydroxytryptamine Receptor 2A (5HT2A), HTR2A (gene 3356) (P28223 whole entry, looked up): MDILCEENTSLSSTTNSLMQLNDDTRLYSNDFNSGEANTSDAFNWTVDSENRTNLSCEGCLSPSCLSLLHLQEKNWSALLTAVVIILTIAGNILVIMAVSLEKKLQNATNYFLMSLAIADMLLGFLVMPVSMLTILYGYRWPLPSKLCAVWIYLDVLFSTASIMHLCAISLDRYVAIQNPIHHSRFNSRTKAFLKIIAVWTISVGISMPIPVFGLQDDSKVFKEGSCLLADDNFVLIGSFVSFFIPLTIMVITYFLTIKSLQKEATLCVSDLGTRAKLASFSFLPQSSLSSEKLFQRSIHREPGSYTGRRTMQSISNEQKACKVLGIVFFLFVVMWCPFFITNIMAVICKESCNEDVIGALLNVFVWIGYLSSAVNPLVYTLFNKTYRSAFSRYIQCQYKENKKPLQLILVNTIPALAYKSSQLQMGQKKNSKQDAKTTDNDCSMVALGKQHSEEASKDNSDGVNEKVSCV
Summary of the method: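 Radioligand displacement on human cortex tissue extract, counted by filtration and scintillation 1.5 h post-dosing. Initial single-concentration screen at 25 uM in duplicate, concentration series in follow-up; DMSO as baseline.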

[11] = test system: guinea pig Muscarinic, Peripheral (Mperiperal) Receptor, Non-selective Binding, gene 100379235; experiment: NVS_GPCR_gMPeripheral_NonSelective: NovaScreen (NVS) G Protein-Coupled Receptor Assay for guinea pig Muscarinic, Peripheral (Mperiperal) Receptor, Non-selective Binding (AID 2283250)
Summary of the method: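 Screened in duplicate at 25 uM, hits retested in concentration series to 50 uM max, using bladder membrane radioligand displacement from guinea pig. Filtration and scintillation counting 1 h post-dose, fitted relative to DMSO.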

[12] = target: human Adrenergic, Alpha 2A Receptor (Adra2A), ADRA2A (gene 150) (UniProt P08913); experiment: NVS_GPCR_hAdra2A: NovaScreen (NVS) G Protein-Coupled Receptor Assay for human Adrenergic, Alpha 2A Receptor (Adra2A) (AID 2283257)
Summary of the method: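 Displacement of a specific radioligand from HT29 membrane protein was counted by filter scintillation after 1 h. Compounds were screened in duplicate at 25 uM, and actives were retested in concentration series. Fitting was positive-direction against DMSO.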

[13] = target: human Adrenergic, Alpha 2c Receptor (Adra2C), ADRA2C (gene 152) (UniProt P18825); experiment: NVS_GPCR_hAdra2C: NovaScreen (NVS) G Protein-Coupled Receptor Assay for human Adrenergic, Alpha 2c Receptor (Adra2C) (AID 2283259)
Sequence of human Adrenergic, Alpha 2c Receptor (Adra2C), ADRA2C (gene 152) (P18825 whole entry, looked up): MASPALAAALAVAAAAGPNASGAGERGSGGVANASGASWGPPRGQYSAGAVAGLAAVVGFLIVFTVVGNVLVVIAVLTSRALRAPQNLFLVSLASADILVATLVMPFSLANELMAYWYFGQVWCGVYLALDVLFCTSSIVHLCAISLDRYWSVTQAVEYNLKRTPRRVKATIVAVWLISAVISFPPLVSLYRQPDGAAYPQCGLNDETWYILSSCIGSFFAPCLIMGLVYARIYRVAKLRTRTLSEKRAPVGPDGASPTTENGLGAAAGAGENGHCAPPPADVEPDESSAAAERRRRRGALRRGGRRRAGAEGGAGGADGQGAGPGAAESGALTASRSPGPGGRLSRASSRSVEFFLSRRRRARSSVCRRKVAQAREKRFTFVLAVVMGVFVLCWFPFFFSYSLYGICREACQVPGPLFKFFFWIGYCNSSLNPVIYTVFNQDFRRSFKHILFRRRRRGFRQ
Summary of the method: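 Screened first in duplicate at 25 uM, with actives then run as concentration series. Membranes from Sf9 cells were exposed for 1 h, and displacement of radioligand was counted after filtration, using DMSO as baseline.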

[14] = target: Beta-2 adrenergic receptor (Homo sapiens) (UniProt P07550); experiment: NVS_GPCR_hAdrb2: NovaScreen (NVS) G Protein-Coupled Receptor Assay for human Adrenergic, Beta 2 Receptor (Adrb2) (AID 2283261)
Summary of the method: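 Compounds screened in duplicate at 25 uM, then actives in concentration series. Human beta-2 receptor from CHO material, cell-free; radioligand displacement after 1 h measured by filtration and scintillation against DMSO baseline.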

[15] = target: human Histamine 1 Receptor (H1), HRH1 (gene 3269) (UniProt P35367); experiment: NVS_GPCR_hH1: NovaScreen (NVS) G Protein-Coupled Receptor Assay for human Histamine 1 Receptor (H1) (AID 2283268)
Sequence of human Histamine 1 Receptor (H1), HRH1 (gene 3269) (P35367 whole entry, looked up): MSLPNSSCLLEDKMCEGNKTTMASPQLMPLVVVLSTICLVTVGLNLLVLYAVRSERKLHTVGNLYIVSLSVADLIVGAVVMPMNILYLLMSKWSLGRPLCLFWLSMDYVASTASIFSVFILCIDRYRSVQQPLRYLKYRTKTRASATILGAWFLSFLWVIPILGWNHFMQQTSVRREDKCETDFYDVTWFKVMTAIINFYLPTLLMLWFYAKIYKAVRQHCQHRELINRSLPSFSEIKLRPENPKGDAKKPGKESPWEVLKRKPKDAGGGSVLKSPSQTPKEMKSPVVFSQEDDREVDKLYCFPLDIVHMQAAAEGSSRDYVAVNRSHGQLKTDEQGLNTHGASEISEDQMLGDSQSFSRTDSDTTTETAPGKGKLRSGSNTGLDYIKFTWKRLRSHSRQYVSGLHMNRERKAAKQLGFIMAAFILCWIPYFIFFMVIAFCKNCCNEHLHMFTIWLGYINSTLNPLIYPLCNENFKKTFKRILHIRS
Summary of the method: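 Filter-based scintillation detection of radioligand binding to human H1, 1 h incubation; chemicals screened in duplicate at 25 uM, then concentration-response; signal loss relative to DMSO taken as activity.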

[16] = target: guinea pig Leukotriene D4 Receptor (LTD4), CYSLTR1 (gene 100135514) (UniProt Q2NNR5); experiment: NVS_GPCR_gLTD4: NovaScreen (NVS) G Protein-Coupled Receptor Assay for guinea pig Leukotriene D4 Receptor (LTD4) (AID 2283248)
Summary of the method: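 Guinea pig lung membrane preparation; bound radioligand measured by filter scintillation after 1 h, loss of signal versus DMSO marking displacement. Compounds tested at 25 uM in duplicate, hits retested to max 50 uM.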

[17] = target: human Adenosine A1 Receptor (AdoRA1), ADORA1 (gene 134) (UniProt P30542); experiment: NVS_GPCR_hAdoRA1: NovaScreen (NVS) G Protein-Coupled Receptor Assay for human Adenosine A1 Receptor (AdoRA1) (AID 2283254)
Sequence of human Adenosine A1 Receptor (AdoRA1), ADORA1 (gene 134) (P30542 whole entry, looked up): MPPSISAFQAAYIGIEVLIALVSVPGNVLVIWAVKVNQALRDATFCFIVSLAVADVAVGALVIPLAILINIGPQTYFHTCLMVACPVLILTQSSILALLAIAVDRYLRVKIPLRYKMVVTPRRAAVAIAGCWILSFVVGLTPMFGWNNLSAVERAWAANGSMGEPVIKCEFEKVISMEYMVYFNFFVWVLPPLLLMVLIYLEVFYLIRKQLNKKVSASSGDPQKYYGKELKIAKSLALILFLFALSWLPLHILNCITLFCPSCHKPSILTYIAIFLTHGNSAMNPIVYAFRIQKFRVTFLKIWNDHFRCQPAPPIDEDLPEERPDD
Summary of the method: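 Radioligand binding was run on human cortical membranes, cell-free, with filter-based scintillation counting 1 h after dosing. The primary screen was duplicate at 25 uM, followed by concentration series. Signal loss versus DMSO was fitted positive-direction.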

[18] = target: Type-1 angiotensin II receptor (Homo sapiens) (UniProt P30556); experiment: NVS_GPCR_hAT1: NovaScreen (NVS) G Protein-Coupled Receptor Assay for human Angiotensin II receptor type 1 (AT1) (AID 2283263)
Summary of the method: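 Hits from a 25 uM duplicate screen (threshold e.g. 30% inhibition) were run in concentration-response with 50 uM top concentration. Displacement of specific radioligand from KAN-TS membrane preparations measured after 3 h by filter scintillation, DMSO as baseline.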

[19] = target: human Endothelin Receptor Type A (ETA), EDNRA (gene 1909) (UniProt P25101); experiment: NVS_GPCR_hETA: NovaScreen (NVS) G Protein-Coupled Receptor Assay for human Endothelin Receptor Type A (ETA) (AID 2283265)
Summary of the method: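 Binding of radioligand to membrane protein extracted from SH-SY5Y cells was read by filtration and scintillation after 3 h. Compounds were screened at 25 uM in duplicate, with hits followed up in singleton concentration series to 50 uM.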

[20] = target: human Endothelin Receptor Type B (ETB), EDNRB (gene 1910) (UniProt P24530); experiment: NVS_GPCR_hETB: NovaScreen (NVS) G Protein-Coupled Receptor Assay for human Endothelin Receptor Type B (ETB) (AID 2283267)
Summary of the method: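 Filter-based scintillation readout of radioligand displacement, 4 h, using membranes from human astrocytoma cells. Actives from a 25 uM duplicate screen were retested in concentration-response (top 50 uM) relative to DMSO baseline.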

Measured: AC50

COS(=O)(=O)c1ccc(C)cc1
inactive: [1]

O=C1C2(Cl)C3(Cl)C4(Cl)C(Cl)(Cl)C5(Cl)C3(Cl)C1(Cl)C5(Cl)C24Cl (centres undefined)
inactive: [2]
active: [3] 1.04 µM | [1] 0.11 µM | [4] 0.978 µM

COc1cc(-c2ccc(N)c(OC)c2)ccc1N
inactive: [3]
active: [5] 16.7 µM | [6] 5.28 µM and 9.98 µM

Clc1ccc(C2(Cn3cncn3)CC(Br)CO2)c(Cl)c1 (centres undefined)
active: [7] 11.8 µM

CN(C)N=O
inactive: [8]

Cn1sc(Cl)cc1=O
inactive: [7] | [9]

CCN1CCC2(CC1)COc1cc3c(cc12)N(C(=O)c1ccc(-c2ccc(-c4nnc(C)o4)cc2C)cc1)CC3
inactive: [8] | [5]
active: [10] 10.2 µM | [11] 1.79 µM | [2] 23.4 µM | [3] 23.4 µM | [12] 13.9 µM | [13] 14.3 µM | [14] 23.4 µM | [15] 32.2 µM

CC(C)(C)CC(C)(C)c1ccc(O)cc1
active: [3] 34.1 µM | [13] 25 µM
inactive: [1]

CCC(=O)C(CC(C)N(C)C)(c1ccccc1)c1ccccc1 (centres undefined)
inactive: [13] | [8]
active: [10] 5.61 µM | [11] 7.94 µM | [2] 6.69 µM | [7] 1.42 µM | [9] 18.1 µM | [3] 3.59 µM | [12] 16 µM | [6] 5.6 µM | [15] 7.25 µM

CC(=O)[O][Hg][c]1ccccc1
active: [16] 1.58 µM | [10] 19.1 µM | [11] 6 µM | [2] 0.791 µM | [7] 31.4 µM | [9] 1.32 µM | [17] 25 µM | [3] 0.577 µM | [1] 6.98 µM | [12] 20.1 µM | [4] 0.993 µM | [13] 0.252 µM | [14] 0.934 µM | [8] 6.02 µM | [18] 15.1 µM | [5] 0.794 µM | [19] 1.07 µM | [6] 0.428 µM | [15] 1.18 µM

CCOP(=S)(OCC)Oc1nc(Cl)c(Cl)cc1Cl
inactive: [3]

C=C(C)C(=O)[O][Sn]([CH2]CCC)([CH2]CCC)[CH2]CCC
active: [16] 1.86 µM | [10] 36.2 µM | [11] 14 µM | [2] 2.16 µM | [7] 16.9 µM | [9] 4.82 µM | [17] 25 µM | [3] 0.499 µM | [1] 6.84 µM | [12] 4.06 µM | [4] 0.925 µM | [13] 0.281 µM | [14] 4.57 µM | [8] 25 µM | [18] 2.23 µM | [5] 1.75 µM | [19] 0.697 µM | [6] 0.363 µM | [20] 14.8 µM | [15] 1.96 µM

COP(=S)(OC)Oc1ccc(Sc2ccc(OP(=S)(OC)OC)cc2)cc1
active: [1] 17.1 µM
inactive: [16]

CCOP(=S)(OCC)SCSP(=S)(OCC)OCC
inactive: [6]

Oc1c(I)cc(I)cc1I
inactive: [1]

CCNc1nc(NC(C)(C)C)nc(SC)n1
active: [17] 17.8 µM | [1] 17.4 µM

O=C(O)C(F)(F)C(F)(F)C(F)(F)C(F)(F)C(F)(F)C(F)(F)C(F)(F)C(F)(F)C(F)(F)C(F)(F)F
inactive: [16] | [2]
active: [3] 12.9 µM | [1] 2.43 µM | [13] 4.5 µM | [6] 11 µM

ClCCBr
inactive: [16]
